CHO-K1 Ca PAM: nonselective calcium activators in parental CHO-K1 cells, primary screen, counter-screen for M1 PAM project, cell-based, Fluo-8 calcium fluorescence, full deck, 1536-well. ATP EC20; 0% at ATP EC20, 100% at ATP max. activation, % at 3 µM. 360,000 tested, 0.02% active;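 active = activation above the run cutoff, the mean activation of all test compounds plus 3 SD, cut at about 40% in these data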;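 also: peak over basal fluorescence ratio in a 140 s read after ATP addition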
M1 antag: human M1 muscarinic receptor antagonists, primary screen, CHO-K1 cells, Fluo-8 calcium fluorescence, 1536-well; Muscarinic acetylcholine receptor M1 (Homo sapiens), P11229; CHO-K1 hM1, ACh EC80 antagonist; inhibition, % at 3 µM; 360,000 tested, 1.3% active; AID 588852, 2011;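 active = percent inhibition above its own plate's cutoff, namely the mean of that plate's compound wells plus 3 SD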;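 also: peak over basal fluorescence ratio during 140 s after agonist addition; 0% = ACh EC80 plus DMSO and 100% = DMSO alone without agonist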
Target sequence (P11229 whole entry, looked up): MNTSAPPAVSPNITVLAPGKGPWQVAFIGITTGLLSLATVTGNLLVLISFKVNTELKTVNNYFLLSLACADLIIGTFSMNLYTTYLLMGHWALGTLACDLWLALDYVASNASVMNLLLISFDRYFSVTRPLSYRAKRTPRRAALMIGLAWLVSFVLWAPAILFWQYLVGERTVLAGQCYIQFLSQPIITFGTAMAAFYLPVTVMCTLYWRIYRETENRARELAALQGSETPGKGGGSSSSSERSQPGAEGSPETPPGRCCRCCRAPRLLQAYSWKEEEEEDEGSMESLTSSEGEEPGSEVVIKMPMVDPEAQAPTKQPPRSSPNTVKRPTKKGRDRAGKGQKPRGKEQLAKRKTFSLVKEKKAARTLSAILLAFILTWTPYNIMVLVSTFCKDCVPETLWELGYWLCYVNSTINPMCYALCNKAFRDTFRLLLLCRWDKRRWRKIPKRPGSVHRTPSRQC
M1 ag parental: counter-screen for M1 agonists: effect in parental CHO-K1 cells; Fluo-8 calcium fluorescence; scaled to maximal ATP response, vehicle zero; activation, % at 3 µM; 360,000 tested, 0.48% active; AID 602248, 2012; in the data active = activation above about 15%;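 also: untransfected CHO-K1 host cells lacking M1 receptor as counterscreen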
CHO-K1 Ca antag: counter-screen for M1 antagonists: effect in parental CHO-K1 cells | ATP-induced calcium, Fluo-8 fluorescence | inhibition, % at 3 µM | 360,000 tested, 0.6% active;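 active = inhibition above a per-plate cutoff, the plate's mean sample inhibition plus 3 SD, cut at about 24% in these data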;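 also: 0% = DMSO plus EC80 ATP and 100% = DMSO alone without ATP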
M1 PAM: human M1 muscarinic receptor positive allosteric modulators, primary screen, CHO-K1 cells, Fluo-8 calcium fluorescence, 1536-well; Muscarinic acetylcholine receptor M1 (Homo sapiens), P11229; CHO-K1 hM1, ACh EC20; 0% = ACh EC20, 100% = maximal ACh; activation, % at 3 µM; 360,000 tested, 0.088% active; in the data active = activation above about 19%, passing the limit was not always enough
CHRM1 agonist: human M1 muscarinic receptor agonists, primary screen, Fluo-8 calcium fluorescence, CHO-K1 cells, HTS. Muscarinic acetylcholine receptor M1 (Homo sapiens), P11229. 360,000 tested, 0.33% active. CHO-K1 hM1, agonist mode; 0% DMSO, 100% acetylcholine EC100. activation, % at 3 µM;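 active = activation above the run's mean compound activation plus 3 SD, cut at about 16% in these data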;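 also: peak over basal fluorescence ratio within a 140 s kinetic read after compound addition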
Active calls of the source: *; / = no result given. Most compounds without a hit are left out; they make up all but 2.3% or so of the library.

SMILES	CHO-K1 Ca PAM	M1 antag	M1 ag parental	CHO-K1 Ca antag	M1 PAM	CHRM1 agonist
Cn1c(CCNC(=O)c2ccccc2F)nnc1SCc1nc2ccccc2c(=O)[nH]1	12.7	-46.3	0.3	-31.3	29.6*	4.1
COc1ccc(CC(=O)NC(=S)Nc2ccc(S(=O)(=O)NC(C)(C)C)cc2)cc1	29.4	-14.7	11.4	0.8	8.5	23.6*
O=C(/C=C/c1ccc(S(=O)(=O)N2CCOCC2)cc1)NC(=S)Nc1ccc(Cl)cc1Cl	-2.7	2.0	-0.2	2.4	8.9	-1.2
Cc1cc(C)c(OCC(=O)NCC(c2ccco2)N2CCCCC2)c(C)c1 (centres undefined)	-13.7	9.7	-0.3	-3.5	-15.6	-8.6
COc1ccc(C(=O)Nc2ccccc2N2CCN(C(=O)c3ccccc3)CC2)cc1Br	-12.4	34.7*	3.6	5.6	-14.0	-4.6
CCN(c1ccc(NC(=O)CSc2ccc3c(c2)OCCO3)cc1)C(C)C	5.0	81.5*	1.4	15.8	-30.6	-6.9
O=C(NCCn1cc(SCc2ccccc2F)c2ccccc21)c1c(F)cccc1F	29.6	31.7*	3.9	-3.1	-19.5	-4.5
Cc1cc(NC(=O)CSc2nnc(-c3ccc([N+](=O)[O-])cc3)o2)no1	-8.7	-2.4	0.8	-1.5	2.9	-1.8
CCCC(CCC)C(=O)OC1C[C@H]2CC[C@@H](C1)[N+]2(C)C (some centres undefined)	6.4	97.6*	-0.3	-0.6	-26.1	-6.7
Cc1nnc2ccc(Oc3ccc(-c4ccccc4)cc3)nn12	-8.1	34.3*	10.4	39.9*	-11.7	-2.7
Cc1cccc2cc(-c3ccccc3)c(-c3ccccc3)c[n+]12	11.8	52.4*	0.2	-5.8	-22.6	-9.0
COc1ccc(NC(=O)CCCSc2ccccc2)cc1	16.5	-2.5	4.0	-18.1	4.0	-4.0
CC#CCN(Cc1ccco1)C(=O)C1CCC(=O)N(CCc2cccc(F)c2)C1 (centres undefined)	4.9	13.1	0.2	1.6	-8.2	-7.3
CC(=O)N(C)c1ccc(NC(=O)Nc2ccc(C)c(C)c2)cc1	-1.7	26.8*	6.5	13.7	-18.2	0.7
Cc1cc(C(=O)NCC(=O)OCC(=O)NCCc2ccccc2)ccc1[N+](=O)[O-]	-18.1	5.8	-1.0	52.6*	2.9	-1.4
COc1ccc(Cl)cc1C(=O)NNC(=S)NC(=O)c1ccc(F)c(F)c1	6.2	2.1	1.7	-5.6	-6.9	37.1*
CSCC(=O)NS(=O)(=O)c1ccc(C)cc1	-16.6	20.5	-0.4	28.1*	-12.1	-2.4
O=C(CNC(=O)c1cn2ccccc2n1)Nc1ccc(F)c(F)c1	11.3	-12.9	0.6	-1.9	10.7	-1.6
O=C(NC1CC2CCC1C2)c1ccco1 (centres undefined)	8.6	-8.7	0.1	-5.6	16.2	0.4
COc1ccccc1C(=O)OCC(=O)NC(C)CCc1ccccc1 (centres undefined)	-7.6	11.4	0.1	-7.0	-4.9	-5.4
CC(OC(=O)c1ccccc1C(=O)N(C)C1CCCCC1)C(=O)NC1(C#N)CCCCC1 (centres undefined)	-11.5	-3.0	0.1	-5.9	5.0	-2.7
COc1ccc2oc(C(=O)N3CCN(S(=O)(=O)c4c(C)c(C)cc(C)c4C)CC3)c(C)c2c1	16.6	-5.5	0.2	-16.1	4.4	-3.2
O=C(CSc1ccc2ccccc2n1)c1ccc2c(c1)OCO2	-7.7	5.0	-0.6	28.4*	0.7	-1.2
COc1ccc(-c2c(-c3cc(OC)cc(OC)c3)n(C)c3ccc(Br)cc23)cc1	-7.0	9.8	0.1	-3.3	1.3	-1.7
CCOC(=O)CSc1cc(C)nc2ccc(OC)cc12	-19.1	-3.6	-0.2	24.2*	-6.3	-5.2
SMILES	CHO-K1 Ca PAM	M1 antag	M1 ag parental	CHO-K1 Ca antag	M1 PAM	CHRM1 agonist
Cc1ccc(-c2nc(CSCC(=O)N3CCOCC3)c(C)o2)cc1	13.8	-7.6	0.9	-4.3	7.0	-2.1
COc1ccc(Br)c(Cn2c(C)c(C(=O)NCc3ccccc3C(F)(F)F)sc2=O)c1	-1.3	-1.9	-0.3	3.8	-2.1	-2.4
OC1CC2CCC(C1)N2CCCN1c2ccccc2Sc2ccc(Cl)cc21 (centres undefined)	2.8	67.4*	11.1	0.5	-27.2	1.5
O=C(NCC1CCN(Cc2ccc(F)cc2)CC1)C1CCCN(c2ncnc3c2nc2n3CCCCC2)C1 (centres undefined)	8.1	70.0*	-0.1	-8.7	-22.5	-6.1
O=C1NC(=S)SC1=Cc1ccccc1Cl	0.3	-0.3	7.7	-17.7	-2.4	0.2
COc1cc(/C=C2\SC(=S)N(Nc3ccccc3)C2=O)ccc1O	8.4	23.6	27.2*	23.7*	-10.7	22.6*
CCOC(=O)C(=O)N(C)c1c(CC)nc2c(OCc3cc(Cl)cc(Cl)c3)cccn12	-16.8	-4.7	-0.5	28.8*	-4.8	-9.0
COC(=O)c1ccc(NC(=O)Nc2ccc(F)cc2)cc1	7.0	13.1	8.6	19.5	-3.1	1.4
N#CC1(NC(=O)COc2ccc(C(N)=O)cc2)CCCC1	4.7	1.9	-0.4	-8.9	3.4	-2.5
O=C(N/N=C/c1ccccc1[N+](=O)[O-])c1ccncc1	-0.4	-0.3	0.3	-6.8	26.3*	-1.7
CNc1ncnc2c1ncn2[C@H]1CN(Cc2ccco2)C[C@@H](CO)O1	4.9	-13.3	-0.2	-0.6	9.1	-0.3
CC(C)C(=O)Nc1ccc2c(c1)nc(CCN1CCCCC1)n2C	6.7	-7.6	1.1	0.8	6.1	-10.7
Cc1[nH]c2ccccc2c1/C=N/Nc1ccc([N+](=O)[O-])cc1	-0.3	35.0*	20.6*	33.5*	-10.4	16.0*
Cc1ccc(NC(=O)c2c(F)cccc2Cl)cc1S(=O)(=O)N1CCOCC1	-11.2	4.3	2.7	-5.9	-2.0	-1.1
COc1ccc(N=Nc2nc3ccc(Br)cc3n2C)cc1	-3.8	8.4	17.6*	5.7	-2.8	17.1*

Bioassay records: PubChem, The Scripps Research Institute Molecular Screening Center
